Source: PubChem BioAssay (National Center for Advancing Translational Sciences (NCATS))
mIDH1 inhibitor – inhibitors of human mutant IDH1 R132H | Potency, µM (titrated, usually from 76.6 µM), for the others: top-dose activity change, negative = inhibition, usual class: inhibitors | actives 0.093% (n = 390,000) | O75874 | IDH1-R132H enzyme, NADPH consumption, diaphorase/resazurin fluorescence; further: nearly all actives have a fitted effect of over 65% in size
Target sequence (O75874 whole entry R132H, stated change not applied): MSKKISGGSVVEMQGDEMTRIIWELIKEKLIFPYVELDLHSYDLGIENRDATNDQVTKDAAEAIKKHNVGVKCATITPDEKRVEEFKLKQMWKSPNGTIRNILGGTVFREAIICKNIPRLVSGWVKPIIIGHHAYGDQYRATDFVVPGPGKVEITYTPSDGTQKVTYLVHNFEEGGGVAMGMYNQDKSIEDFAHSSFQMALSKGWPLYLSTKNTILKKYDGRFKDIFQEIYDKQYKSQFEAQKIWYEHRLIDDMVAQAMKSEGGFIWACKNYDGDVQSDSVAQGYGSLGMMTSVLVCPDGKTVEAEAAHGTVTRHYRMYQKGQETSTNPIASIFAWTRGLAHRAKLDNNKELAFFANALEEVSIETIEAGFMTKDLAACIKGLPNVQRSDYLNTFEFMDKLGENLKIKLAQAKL
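IDH1-R132H (0.5 ug/mL dispensed) in pH 7.5 Tris buffer was preincubated 30 min with compound, then given a substrate mix of 0.016 mM NADPH and 2 mM alpha-KG for 80 min at room temperature; remaining NADPH was read by diaphorase/resazurin fluorescence.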
GLS inh – inhibitors of human glutaminase (GLS). O94925. GLS enzymatic activity, qHTS titration. Potency, µM (titrated, usually from 45.5 µM), for the others: at the top dose activity change, negative = inhibition, hits mostly inhibitors. actives 0.21% (n = 410,000). AID 624170
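Two-point fluorescence kinetic (t0, 30 min RT) for hKGA; glutamate detected via glutamate oxidase–HRP–Amplex Red. Substrate: 1 mM L-glutamine solution; buffer 45 mM KH2PO4, pH 8.2.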
TrxR1 inh – rat TrxR1 inhibition; recombinant rTrxR1, NADPH fluorescence consumption, selenite substrate; Potency, µM (doses to about 114 µM), for the others: at the highest dose activity change, negative = inhibition, usual class: inhibitors; actives 1% (n = 390,000); AID 588453; further: nearly all actives have a fitted effect of over 65% in size
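Rat TrxR1 (90 nM in the dispensed reagent) was pre-reduced with 400 uM NADPH for 5 min at room temperature, then incubated with compound for 15 min. After 400 uM selenite was added, NADPH fluorescence (Ex 340/Em 450 nm) was followed for 8 min.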
TrxR1 substrate – is turned over as a substrate by rat TrxR1; actives 0.01% (n = 390,000); AID 588456; purified TrxR1 substrate turnover, NADPH consumption readout; O89049; Potency, µM (highest dose often 114 µM), without a hit: top-dose activity change, negative = substrate turnover; further: nearly all actives have a fitted effect of over 50% in size
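Rat TrxR1, dispensed at 90 nM, was prereduced with 400 uM NADPH (final) for 5 min at ~22 deg C, then incubated with compound 15 min before 400 uM selenite. A first-read NADPH fluorescence drop versus no-compound background flagged substrates.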
Active calls of the source: *; ? = inconclusive; . = no result given; [ ] = another dose, or the depositor's remark. A selection: hits, their analogues and other compounds. The true share with any hit is near 1.2%. The call rests on the fitted dose curve; in most records, active means well fitted curve in the direction sought with a large enough effect; inconclusive means small, poorly fitted or top-dose-only effect, or another doubt; inactive means no such curve, though single readings can be large; an effect the other way counts as inactive or inconclusive. On the % scale 0 is the no-effect control and ±100 the full control effect; potency means the concentration at half of the fitted maximal effect.

SMILES	mIDH1 inhibitor	GLS inh	TrxR1 inh	TrxR1 substrate
Cc1cc(C)cc(OCCCn2c(CCNC(=O)C3CCCCC3)nc3ccccc32)c1	14%	-4%	-1%	-8%
O=c1cc(CO)oc(C(Nc2ccccn2)c2cccc(F)c2)c1O (stereo not drawn)	-5%	-3%	20µM*	-2%
COc1ccccc1CCN1COc2c(cc3c(C)c(C)c(=O)oc3c2C)C1	15%	27%	89µM*	587%
CCOc1cc(Br)cc(/C=C2\SC(=Nc3ccccc3)NC2=O)c1O	2%	1%	-17%	-4%
CCOc1cc(C2c3c(-c4ccccc4)n[nH]c3C(=O)N2c2ccc(C(=O)O)cc2)ccc1O (stereo not drawn)	-7%	?	?	-5%
CCCOc1ccc(C(=O)CCN2CCCCC2)cc1	3%	21%	?	8%
Cc1nc2c(-c3ccc(F)cc3)c(C)nn2c(C)c1CCC(=O)NC(C)CCc1ccco1 (stereo not drawn)	?	-10%	79µM*	-6%
N#C/C(=C\c1coc2ccc(O)cc2c1=O)C(=O)Nc1nc2ccccc2s1	?	-28%	14µM*	-3%
CCCc1nnc(NC(=O)c2cc(=O)c3cc(Cl)ccc3o2)s1	-3%	0%	10%	3%
Cc1nn(C(=O)c2cccc([N+](=O)[O-])c2C)c(C)c1S(=O)(=O)N1CCCCCC1	2%	6%	5%[57.1 µM]	9%[0.457 µM]
CCc1ccc(NC(=O)Cn2c(=O)n(CCCC(=O)NCCc3ccc(OC)c(OC)c3)c(=O)c3ccccc32)cc1	-6%	4%	0%	1%
CCN1CCN(C(c2ccccc2)c2c(O)cc(C)n(Cc3ccco3)c2=O)CC1 (stereo not drawn)	0%	8%	7.9µM*	-4%[57.1 µM]
COc1ccc(OC)c(NS(=O)(=O)c2ccc(N3CCCCS3(=O)=O)cc2)c1	-3%	10%	21%[57.1 µM]	7%[57.1 µM]
NC(=O)COc1ccc(Nc2nnc(-c3ccc(O)cc3)c3ccccc23)cc1	-14%	7.9µM*	8%	-2%
CCCCn1nc(C(=O)Oc2ccc3c(C)cc(=O)oc3c2)c2ccccc2c1=O	9%	16%	79µM*	569%
CC(C)(C)n1ncc2c(=O)n(Cc3ccccc3SC(F)(F)F)cnc21	.	.	-7%	-12%
Cc1ccc(OCc2ccoc2C(=O)O)cc1C	4%	18µM*	4%[57.1 µM]	-3%
COc1ccc(N/C(=C/[N+](=O)[O-])SC)cc1	-8%	0%	7.1µM*	3%[57.1 µM]
c1ccc(-c2nc3ccccc3nc2-c2ccccn2)nc1	2%	1%	-4%	-14%
Cc1ccc(NC(=O)c2nc(S(=O)(=O)Cc3ccccc3C)ncc2Cl)cc1C	4%	0%	32µM*	1%
O=S(=O)(NCCNCC=Cc1ccc(Br)cc1)c1cccc2cnccc12	.	.	15%[0.0914 µM]	-4%
COc1cc(/C=C2\C(=O)N(c3ccccc3)N=C2C)ccc1Oc1ccc([N+](=O)[O-])cc1[N+](=O)[O-]	10%	-17%	?	-3%
Cc1cc(NC(=O)CSc2nnc(COc3ccccc3)n2Cc2ccco2)no1	5%	0%	20%	11%
Cc1ccc(N2C(=O)C3C4C=CC(CC4)C3C2=O)cc1[N+](=O)[O-] (stereo not drawn)	5%	-10%	20%	1%
COc1ccc(N(CC(=O)Nc2ccc(Cl)cc2)S(=O)(=O)c2c(C)n[nH]c2C)cc1	4%	6%	11%	0%
SMILES	mIDH1 inhibitor	GLS inh	TrxR1 inh	TrxR1 substrate
CNC(=O)c1ccc(Nc2nnc(-c3ccc(O)cc3)c3ccccc23)cc1	13%	?	?	-1%
O=C(O)c1ccccc1-c1ccc(C=c2sc3nc4cc(Br)cnc4n3c2=O)o1	.	7.9µM*	.	.
CN(C)/N=C/c1ccc(Sc2ccc([N+](=O)[O-])cc2[N+](=O)[O-])o1	12%	-5%	50µM*	-5%
Cc1cc(C(=O)N/N=C/c2ccc(Br)o2)n[nH]1	-18%	-11%	-31%	-7%
CCc1c(C)sc2c1CCN(C(=O)Nc1cc(C)ccc1C)C2c1ccc(OC)cc1 (stereo not drawn)	-9%	-8%	24%[57.1 µM]	2%[57.1 µM]
CCCn1c(CCC(=O)O)ccc1-c1cccs1	0%	-2%	50µM*	31%
Cc1cc(-c2ccccc2)nc2c(Br)c(C(=O)O)nn12	-1%	16µM*	?	-3%
Cn1c(=O)c(C(=O)CCl)c(N)n(CC2CC2)c1=O	6%	-3%	14µM*	-6%[57.1 µM]
Cc1cc2cc(CN(Cc3ccco3)S(=O)(=O)c3c(C)ccc4nsnc34)c(=O)[nH]c2cc1C	-5%	-3%	?	2%[57.1 µM]
CCC(=O)C1=C(c2ccc(C)cc2)N(C(=O)CC)n2c(nnc2C2CCCCC2)S1	1%	1%	21%[57.1 µM]	9%[57.1 µM]
Cc1cc(N/N=C/c2ccc(O)cc2O)nc(-c2ccccc2O)n1	40µM*	2%	0%	0%
C[N+]1(CC(=O)c2ccc3ccccc3c2)CCOCC1	.	.	21%	20%
COc1ccc(-n2cccc2/C=C/[N+](=O)[O-])cc1	9%	-12%	10µM*	3%
CCOC(=O)N1CCN(C(=O)Nc2sc3nc4n(c(=O)c3c2C)CCC(C)CC4)CC1 (stereo not drawn)	5%	-8%	28µM*	6%
CCOc1cc(C(=O)Nc2ccc3c(c2)n(C)c(=O)c(=O)n3C)cc(OCC)c1OCC	9%	1%	-3%	24%
COc1cc(OC)c(C2CC(=O)N3CN(c4ccccc4)CSC3=C2C#N)cc1OC (stereo not drawn)	5%	15%	32µM*	-17%
c1ccc(OCc2nn3c(-c4ccco4)nnc3s2)cc1	3%	7%	56µM*	1%
Cc1ccc(C(=O)NC(=S)Nc2ccc(S(=O)(=O)N3CCN(C)CC3)cc2)cc1	1%	27%	50µM*	-9%
O=C(Cn1ncc(Cl)c(Cl)c1=O)NC1CCCCC1	0%	-1%	56µM*	1%
Cc1nc(N)nc(N)c1-c1ccc([N+](=O)[O-])cc1	2%	-10%	12%[11.4 µM]	12%[57.1 µM]
O=C(NC(=S)Nc1cccnc1)c1cccc(Br)c1	8%	-2%	56µM*	-10%
CCCCN1CC(O)C(O)C(O)C1CO (stereo not drawn)	.	8%	.	.
COc1cccc(C2C=C(c3ccc(OC)cc3OC)Nc3nnnn32)c1 (stereo not drawn)	6%	2%	45µM*	3%
Cc1ccc(NC(=O)/C=C\C(=O)NCC(=O)O)cc1C	-1%	3%	45µM*	3%
COc1ccc(-n2nc3c(c2NC(=O)CCl)CSC3)cc1	13%	0%	14µM*	16%
